From ChEMBL document CHEMBL3988442, “University of Dundee, Small-Polar-MMV Screening Library” (2021)
The whole screen tested about 48,000 compounds, of which about 13,000 (27%) showed an effect of 50% or more. Some of the results follow.

test system: Wolbachia pipientis; experiment: Anti-Wolbachia Cell-Based Screen; assay type: functional; set-up: scale not given: in the data most compounds retested in dose-response had high values; conditions: 5 µM

| SMILES | Percent Effect |
| --- | --- |
| Cc1cc2n(n1)CC(CNC1CCN(Cc3ccccn3)CC1)CN2 (stereo not drawn) | 3.925% |
| Cc1nccn1C1CCCN(C(=O)C2=NN(C)C(=O)CC2)C1 (stereo not drawn) | -2.156% |
| C=C(C)COc1cccc(C(=O)N2CCC3(CCOCC3)CC2)c1 | 0.8095% |
| O=C(CN1CCOC1=O)N1CC[C@@H](c2ccc3ccccc3c2)[C@H](O)C1 | 1.475% |
| Cc1nnc(N2CCCC3(CN(c4cccc(F)c4)CCO3)C2)o1 (stereo not drawn) | -14.38% |
| COc1ccc(C(=O)NC[C@H]2COCc3nc4cc(C)ccc4n32)cc1 | -9.863% |
| CN(C)Cc1nnc2n1CCN(c1cnccn1)CC2.O=C(O)C(F)(F)F | -7.956% |
| CCc1nc(CC(=O)N2CCCC2c2c(C)nn(C)c2OC)cs1 (stereo not drawn) | 118.7% |
| Fc1ccc(CC2CCN(Cc3cscn3)CC2)cc1 | 6.196% |
| O=C(NCc1nc2ccccc2[nH]1)c1cc2n(n1)CCCO2 | 4.478% |
| CN(C)CC(=O)N1CCC2(CC1)CN(Cc1cccnc1)C(=O)CO2 | 109.2% |
| Cc1sc2c(C3CCCNC3)nc(Nc3cccc(F)c3)n2c1C.Cl (stereo not drawn) | 138.6% |
| CCc1nccc(CN2CCC(CNC(=O)Nc3ccccc3)C2)n1 (stereo not drawn) | -10.66% |
| CN(C)c1ccc(C2CCN(c3cnccn3)CC2)nc1 | 110.3% |
| O=S1(=O)CCC(N(Cc2nc(-c3ccccn3)no2)Cc2cccs2)C1 (stereo not drawn) | 124.4% |
| COCCC(C)NCc1ccccc1-n1ccnc1 (stereo not drawn) | -12.2% |
| Cc1occc1C(=O)Nc1ccnc(OC2CCOC2)c1 (stereo not drawn) | 30.35% |
| CCN(CC)CCNC(=O)CCc1c(C)nn(-c2cccc(Cl)c2)c1C | 114.7% |
| O=C(O)C(F)(F)F.O=C(O)C(F)(F)F.O=C(c1ccnnc1)N1CCN(Cc2cccnc2)c2ncccc2C1 | 97.06% |
| O=C(CN1CCNC1=O)N1CCc2nnc(-c3ccccc3)n2CC1 | -8.724% |

| SMILES | Percent Effect |
| --- | --- |
| Cc1n[nH]c(C2CN(C(=O)c3cnc[nH]3)CCO2)n1 (stereo not drawn) | -6.3% |
| COC1COC2(CCN(C(=O)c3ccccc3F)CC2)C1 (stereo not drawn) | 91.89% |
| O=C(Cc1nc(-c2ccncc2)n[nH]1)N1CCOCC1 | 104.3% |
| Cc1ncsc1CCN(C)Cc1cc2n(n1)CCN(S(C)(=O)=O)C2 | 0.3281% |
| COc1cc(CN(C)C(=O)NC2CC2)ccc1SC | 1.322% |
| Cc1cc(C)c2c(c1)NC(=O)C2CC(=O)O (stereo not drawn) | 18.62% |
| Cc1nccn1C1(C(=O)O)CCN(Cc2ccc3nsnc3c2)CC1 | 4.136% |
| CN1CCN(C(=O)C2CCCN2c2ncnc3ccsc23)CC1 (stereo not drawn) | -5.799% |
| CS(=O)(=O)N1CCCC12CCCN(S(=O)(=O)c1cccc(F)c1)C2 (stereo not drawn) | 85.55% |
| CN(CC(=O)N1CCc2[nH]c3ccccc3c2C1)CC1OCCO1 | 105.4% |
| COCC1CC2(CCN(Cc3cnn(C)c3)CC2)CN1C(C)C.O=C(O)C(F)(F)F.O=C(O)C(F)(F)F (stereo not drawn) | -6.847% |
| COc1ccc2cc(CNc3c(C)nn(C(C)C)c3C)ccc2c1 | -4.986% |
| CCOCC1CN(C(=O)c2cc(C)oc2C)Cc2c1cnn2C.O=C(O)C(F)(F)F (stereo not drawn) | 4.422% |
| Cl.Cl.c1c(CN2CCCC2)nc2n1CCNC2 | 4.335% |
| O=C(Nc1ccc(-c2csnn2)cc1)N1CCCC1 | -14.17% |
| COc1cc(F)c(S(=O)(=O)NCc2ccnc(N(C)C)n2)cc1OC | 0.6803% |
| CC(C)n1ccnc1CNC(=O)c1cccc(CCC(C)(C)O)c1 | 1.765% |
| CS(=O)(=O)c1ccc(CN2CCCCC2c2cccc(F)c2)cc1 (stereo not drawn) | 5.873% |
| O=C(CCc1cc(O)no1)N1CCC(Cc2ccc(F)cc2)CC1 | -4.234% |
| O=C(O)C(F)(F)F.c1cc(CN2C[C@H](OCC3CCOCC3)[C@H]3COC[C@H]32)co1 | 84.18% |

| SMILES | Percent Effect |
| --- | --- |
| CN(C)C(=O)CN1C[C@@H]2CC[C@H](C1)N(C/C=C/c1ccc(F)cc1)C2 | 0.7109% |
| O=C(NCCOc1ccccc1)C1NCCc2[nH]cnc21 (stereo not drawn) | 9.443% |
| O=C(N1CCCC1)N1CCC2(CC1)COCCN(Cc1cccnc1)C2.O=C(O)C(F)(F)F.O=C(O)C(F)(F)F | -4.319% |
| Cn1ccc2c(C(=O)N3CCC4(CCOC4)C3)cccc21 (stereo not drawn) | -11.85% |
| Cc1nc2n(n1)CC(NCc1nc(-c3cccs3)no1)CC2 (stereo not drawn) | -19.82% |
| Cn1ncc2c(=O)[nH]c(CN(Cc3cccc(F)c3)C3CC3)nc21 | 7.175% |
| Cc1ncc(CN(C)Cn2nc(-c3ccccc3)oc2=O)s1 | 56.71% |
| Cc1noc(C)c1CCN1CCCC1c1nc2cc(F)ccc2[nH]1 (stereo not drawn) | -25.67% |
| Cc1nnc(N2CCC(CS(N)(=O)=O)CC2)c(C#N)c1C | -8.566% |
| CCSc1ccccc1C(=O)NCCn1nc(-n2cncn2)ccc1=O | 112% |
| CCOc1ccccc1N(C)C(=O)c1cscn1 | 11.28% |
| CCN(C(=O)c1c(Cl)cnn1CC)C(C)C(N)=O (stereo not drawn) | -13.9% |
| O=C(CC1=CCCCC1)NCCc1csc(N2CCCC2)n1 | -4.83% |
| O=C(CCCn1cncn1)NC1(c2cccc(Br)c2)CC1 | -89.93% |
| CCCNC(=O)CSc1nnc2[nH]c(=O)c3c(n12)CCCC3 | 1.807% |
| CCCC(=O)N1CCC(O)(Cn2c(CC)nc3ccccc3c2=O)CC1.Cl | -3.591% |
| O=C(O)C(F)(F)F.O=C1NC2(CCN(c3ncccn3)CC2)CC1c1cccnc1 (stereo not drawn) | -4.388% |
| O=C(c1ccc(-n2ccnc2)cc1)N1CCN(c2cnccn2)CC1 | 1.028% |
